Screening results as filed in PubChem BioAssay.
Most compounds without a hit are left out; they make up all but 2.3% or so of the library.
Shn3 inh set2 = inhibitors of Schnurri-3 3'UTR reporter in osteoblasts; 360,000 compounds, 0.52% hits; Clone20 osteoblast Shn3 3'UTR firefly luciferase, 24 h; inhibition, % at 12.5 µM; AID 588674;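 active means mean inhibition of at least 75% with every replicate also reaching 75%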
H9c2 TAG inh = inhibitors of triacylglycerol accumulation. AID 651582. 230,000 compounds, 0.66% hits. inhibition, % at 12.5 µM. H9c2 cells, Nile Red lipid (TAG) fluorescence; cells loaded with 200 µM oleic acid;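 active means pattern-corrected inhibition of lipid staining of at least 50% with the nuclear-stain viability signal not falling by more than 50%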
697 NFkB inh = lowers PMA/ionomycin-induced NF-kB signal in 697 B cells. inhibition, % at 4 µM. 697 B-cell NF-kB luciferase reporter, 16 h. 330,000 compounds, 0.33% hits. AID 435022; in the data active means inhibition above about 35%
aSyn 5UTR inh = 5' untranslated region of α-synuclein, MLPCN primary screen. alpha-synuclein 5'UTR reporter, inhibitor activity. inhibition, % (tested at 7.5 µM). 300,000 compounds, 0.82% hits; in the data active means inhibition above about 60%;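 further: H4 neuroglioblastoma cells stably carrying SNCA 5'UTR luciferase fusion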
Jurkat NFkB inh = inhibitors of the PMA/ionomycin-induced NF-kB reporter in Jurkat cells. PMA/ionomycin-induced NF-kB luciferase reporter, luminescence. inhibition, % at 4 µM. 330,000 compounds, 0.53% hits. AID 435003; in the data active means inhibition above about 50%
Gli-Sufu antag = antagonists of Gli-Sufu signaling | 340,000 compounds, 0.74% hits | Sufu-KO-LIGHT fibroblasts, Gli luciferase reporter luminescence | inhibition, % at 5 µM | AID 588413;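 active means inhibition above about 55%, limit read from the data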
Gli-Sufu confirm = confirmation of Gli-SUFU pathway antagonists; shares compounds with Gli-Sufu antag; Sufu-KO-LIGHT cells, Gli luciferase reporter, luminescence; inhibition, % at 5 µM; 2,500 compounds, 40% hits; AID 602428;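 active means mean inhibition at 5 µM reaching about 45%, limit read from the data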
Gli cytotox = cytotoxicity counter-screen for Gli-SUFU antagonists; cytotoxicity, % at 5 µM; shares compounds with Gli-Sufu antag; 2,500 compounds, 32% hits; Sufu-KO-LIGHT cells cytotoxicity, ATP luminescence; AID 651994;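 active means mean cytotoxicity at 5 µM above about 25%, limit read from the data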;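 further: cells exposed to compound overnight for roughly 16 to 18 hours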
Wnt3a cs = Wnt3a reporter inhibition counter-screen | inhibition, % at 6.25 µM | 2,500 compounds, 20% hits | AID 651995 | shares compounds with Gli-Sufu antag | Wnt-LIGHT cells, Wnt3a-driven luciferase reporter, luminescence;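 active means mean inhibition above about 25%, limit read from the data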
Numbers stand for hits.

For COc1ccc(C(=O)N/N=C(\c2ccccc2)c2ccccn2)cc1 the results were Shn3 inh set2 87, H9c2 TAG inh inactive, aSyn 5UTR inh 107, Gli-Sufu antag 74, Gli-Sufu confirm 51, Gli cytotox inactive and Wnt3a cs 38.
`O=C(O)CCCNC(=O)CCCNC(=O)C(c1ccccc1)c1ccccc1` gave Shn3 inh set2 inactive, 697 NFkB inh inactive, aSyn 5UTR inh inactive, Jurkat NFkB inh inactive, Gli-Sufu antag inactive, Gli-Sufu confirm inactive, Gli cytotox inactive and Wnt3a cs inactive.
`COc1ccc(CN(C)C(=O)COC(=O)c2c(-c3ccccc3Cl)noc2C)cc1` gave Shn3 inh set2 inactive, H9c2 TAG inh inactive, 697 NFkB inh inactive, aSyn 5UTR inh inactive, Jurkat NFkB inh inactive, Gli-Sufu antag inactive, Gli-Sufu confirm inactive, Gli cytotox inactive and Wnt3a cs inactive.
`CCCCCOc1ccc(CN2CCOCC2)cc1Cl` gave Shn3 inh set2 inactive, H9c2 TAG inh inactive, 697 NFkB inh inactive, aSyn 5UTR inh inactive, Jurkat NFkB inh inactive and Gli-Sufu antag inactive.
O=C1C(=O)N2C(=C1C(=O)N1CCCCCC1)c1ccccc1CC21CCCC1 was read as Shn3 inh set2 inactive, H9c2 TAG inh inactive, 697 NFkB inh inactive, aSyn 5UTR inh inactive, Jurkat NFkB inh inactive and Gli-Sufu antag inactive.
Screening CCc1cc(C(=O)NC2CCCN(Cc3ccccc3F)C2)n(C)n1 (stereo not drawn) returned Shn3 inh set2 inactive, 697 NFkB inh inactive, aSyn 5UTR inh inactive, Jurkat NFkB inh inactive, Gli-Sufu antag 65, Gli-Sufu confirm inactive, Gli cytotox inactive and Wnt3a cs inactive.
COc1ccc(C(C)=O)cc1CSc1nc2ccccc2c(=O)n1-c1ccccc1 was read as Shn3 inh set2 inactive, 697 NFkB inh inactive, aSyn 5UTR inh inactive, Jurkat NFkB inh inactive and Gli-Sufu antag inactive.
COCCCNC(=O)Cn1nnc(-c2ccccc2NC(=O)c2ccc(F)cc2)n1 was read as Shn3 inh set2 inactive, 697 NFkB inh inactive, aSyn 5UTR inh inactive, Jurkat NFkB inh inactive and Gli-Sufu antag inactive.
`CC(C)(C)C(=O)Nc1cc2nn(-c3ccccc3)nc2cc1Cl` gave Shn3 inh set2 inactive, H9c2 TAG inh inactive, Gli-Sufu antag 80.5, Gli-Sufu confirm 86.8, Gli cytotox 83.0 and Wnt3a cs 104.5.
`CCC(=O)N1CCc2cc(S(=O)(=O)CCC(=O)NCc3ccc(OC)cc3)ccc21` gave Shn3 inh set2 inactive, 697 NFkB inh inactive, aSyn 5UTR inh inactive, Jurkat NFkB inh inactive and Gli-Sufu antag inactive.
COc1ccc(-c2cc(C(=O)N3CCCCCC3)c3ccccc3n2)cc1 was read as Shn3 inh set2 inactive, H9c2 TAG inh inactive, 697 NFkB inh inactive, Jurkat NFkB inh inactive, Gli-Sufu antag inactive, Gli-Sufu confirm inactive, Gli cytotox inactive and Wnt3a cs inactive.
Screening Cc1ccc(C(=O)N2c3ccccc3Sc3ccccc32)cc1 returned Shn3 inh set2 inactive and H9c2 TAG inh inactive.
Screening CCn1c(=NC(=O)CS(=O)(=O)c2ccc(C)cc2)sc2cccc(OC)c21 returned Shn3 inh set2 inactive, H9c2 TAG inh inactive, 697 NFkB inh inactive, aSyn 5UTR inh inactive, Jurkat NFkB inh inactive, Gli-Sufu antag 68, Gli-Sufu confirm 61, Gli cytotox inactive and Wnt3a cs 37.
Screening COc1ccccc1NC(=S)NCCc1ccc(F)cc1 returned Shn3 inh set2 inactive, H9c2 TAG inh inactive, 697 NFkB inh inactive, aSyn 5UTR inh inactive, Jurkat NFkB inh inactive and Gli-Sufu antag inactive.
Screening CCc1nc(C)cn1S(=O)(=O)c1cc(C)c(OC)c(C)c1C returned Shn3 inh set2 inactive, 697 NFkB inh inactive, aSyn 5UTR inh inactive, Jurkat NFkB inh inactive, Gli-Sufu antag 60, Gli-Sufu confirm 52, Gli cytotox 30 and Wnt3a cs 55.
Cc1ccccc1NC(=O)c1nnn(-c2ccc3c(c2)OCCO3)c1N was read as Shn3 inh set2 inactive, 697 NFkB inh inactive, aSyn 5UTR inh inactive, Jurkat NFkB inh inactive and Gli-Sufu antag inactive.
Cc1nc2c(C)c(C)c(C)c(C)c2nc1C was read as Shn3 inh set2 inactive, H9c2 TAG inh inactive, 697 NFkB inh inactive, aSyn 5UTR inh inactive, Jurkat NFkB inh inactive and Gli-Sufu antag inactive.
Screening CN(Cc1cccnc1)Cc1cn(C)nc1-c1cccc(Cl)c1 returned Shn3 inh set2 inactive, H9c2 TAG inh inactive, 697 NFkB inh inactive, aSyn 5UTR inh inactive, Jurkat NFkB inh inactive and Gli-Sufu antag inactive.
For CCSc1nnc(NC(=O)c2ccccc2C)s1 the results were Shn3 inh set2 inactive, H9c2 TAG inh inactive, 697 NFkB inh inactive, aSyn 5UTR inh inactive, Jurkat NFkB inh inactive and Gli-Sufu antag inactive.
For Cc1cc(C(=O)COC(=O)c2cccc(O)c2)c(C)n1C1CC1 the results were Shn3 inh set2 inactive, H9c2 TAG inh inactive, 697 NFkB inh inactive, Jurkat NFkB inh inactive, Gli-Sufu antag 99, Gli-Sufu confirm inactive, Gli cytotox 33 and Wnt3a cs 64.
Screening Cc1ccc(S(=O)(=O)NCc2ccncc2)cc1 returned Shn3 inh set2 inactive, H9c2 TAG inh inactive, 697 NFkB inh inactive, aSyn 5UTR inh inactive, Jurkat NFkB inh inactive, Gli-Sufu antag 70.7, Gli-Sufu confirm 57.4, Gli cytotox 33.5 and Wnt3a cs inactive.
Cc1cc[n+](CC(=O)c2ccc3c(c2)OCCO3)cc1 was read as Shn3 inh set2 inactive, H9c2 TAG inh inactive, 697 NFkB inh inactive, aSyn 5UTR inh inactive, Jurkat NFkB inh inactive and Gli-Sufu antag inactive.
For COc1cccc(C(=O)C2CCCN(C(=O)c3ccc(C#CC(C)(C)O)cc3)C2)c1 (stereo not drawn) the results were Shn3 inh set2 inactive, H9c2 TAG inh inactive, 697 NFkB inh inactive, aSyn 5UTR inh inactive, Jurkat NFkB inh inactive, Gli-Sufu antag 59.5, Gli-Sufu confirm inactive, Gli cytotox inactive and Wnt3a cs inactive.
For c1ccc(-c2nnc(N3CCN(c4ccccn4)CC3)c3ccccc23)cc1 the results were Shn3 inh set2 inactive, H9c2 TAG inh inactive, 697 NFkB inh inactive, aSyn 5UTR inh inactive, Jurkat NFkB inh inactive, Gli-Sufu antag 61, Gli-Sufu confirm inactive, Gli cytotox inactive and Wnt3a cs inactive.
CCOC(=O)N1CCN(C(=O)CN(c2ccc3c(c2)OCO3)S(C)(=O)=O)CC1 was read as Shn3 inh set2 inactive, 697 NFkB inh inactive, aSyn 5UTR inh inactive, Jurkat NFkB inh inactive and Gli-Sufu antag inactive.
